# Screens from PubChem.
# TEAD-YAP block: TEAD-YAP interaction inhibition; AID 1259422; inhibition, % at 9.12 µM; actives 1.4% (n = 640,000); HEK-TIYL cells, TEAD-Gal4/YAP UAS-luciferase luminescence; in the data active = inhibition above about 32%;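 note: 0% = median of test compound wells and 100% = reference inhibitor wells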
# GPR151 activ: human GPR151 activation. activation, % at 11.2 µM. PathHunter beta-arrestin GPR151 cells, luminescence. actives 1% (n = 650,000). AID 1508602. Q8TDV0; in the data active = activation above about 4.9%;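 note: 0% = median of compound wells and 100% = cells with positive control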
# Target sequence (Q8TDV0 whole entry, looked up): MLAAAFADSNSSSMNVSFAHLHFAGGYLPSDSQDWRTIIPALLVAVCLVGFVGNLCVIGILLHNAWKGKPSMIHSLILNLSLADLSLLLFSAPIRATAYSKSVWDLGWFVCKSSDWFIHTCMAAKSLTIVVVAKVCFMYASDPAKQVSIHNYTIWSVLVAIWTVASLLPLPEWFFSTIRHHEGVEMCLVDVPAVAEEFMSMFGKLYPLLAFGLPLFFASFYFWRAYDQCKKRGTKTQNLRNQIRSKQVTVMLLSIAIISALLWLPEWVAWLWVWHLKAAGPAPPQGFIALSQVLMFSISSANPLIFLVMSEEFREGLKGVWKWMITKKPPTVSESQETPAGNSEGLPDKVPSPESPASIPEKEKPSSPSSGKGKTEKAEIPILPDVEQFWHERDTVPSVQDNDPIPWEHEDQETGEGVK
# FBW7 activator: human FBW7 E3 ligase activation, primary screen. Q969H0. AlphaScreen FBW7–phospho-cyclin E peptide binding, activator screen. actives 0.13% (n = 650,000). normalized activity (activation), % at 26.1 µM; in the data active = normalized activity above about 1.9%;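 note: purified mutant Fbw7 with reduced substrate affinity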
# MITF primary: inhibitors of human MITF. O75030. AlphaScreen MITF homodimerization, bead proximity signal. inhibition, % at 2.6 µM. actives 0.91% (n = 650,000); in the data active = inhibition above about 50%;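 note: 0% = vehicle wells with protein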
# GPR151 conf act: human GPR151 activation, confirmation screen. shares compounds with GPR151 activ. GPR151 PathHunter beta-arrestin cells, luminescence, 90 min; % of EA-reagent control over plate median. AID 1508609. 6,700 tested, under 10 active. activation, % at 11.2 µM;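 active = mean percent activation across replicates above the confirmation screen cutoff of 4.91%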
# GPR119 counter: GPR119 activation, counter-screen for GPR151 activators; shares compounds with GPR151 activ; GPR119 PathHunter beta-arrestin cells, luminescence, 90 min; 0 = compound-well median, 100 = enzyme-acceptor control; activation, % at 11.2 µM; actives 0.3% (n = 6,700); AID 1508611;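 active = mean percent activation in the counterscreen above 29.09%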;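 note: counterscreen on off-target GPR119 to flag nonselective hits from the GPR151 activator screen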
# The depositor's hits bear a star; · = no result given. Rows were chosen to be rich in hits. Some 3.5% of all compounds tested hit in one or more screens of this group.
SMILES,TEAD-YAP block,GPR151 activ,FBW7 activator,MITF primary,GPR151 conf act,GPR119 counter
Cc1cccc(NC(=O)Nc2nnc(N3CCCCC3)s2)c1,-49.8,5.6*,-0.1,4.9,0.1,-2.4
CCOC(=O)C1=C(C)N(c2ccc(Br)cc2)C(=O)/C1=C\c1ccc(C(=O)OC)cc1,-11.8,15.9*,-0.7,3.0,1.2,0.6
C=C(C)CNC(=S)Nc1ccccn1,9.4,-0.3,0.2,-5.1,·,·
COc1cccn2c(C(=O)N3CCC3)c(C(F)(F)F)nc12,17.3,6.2*,0.1,8.0,1.3,13.3
CCc1ccc(-c2csc(-c3cc4cc([N+](=O)[O-])ccc4oc3=O)n2)cc1,-13.1,0.0,0.0,-13.2,·,·
CCOc1ccccc1C(=O)Nc1ccc(N(C)C(C)=O)cc1,4.4,-0.2,0.0,6.0,·,·
CCOCCOC(=O)C1=C(C)NC(=O)CC1c1cccc(Cl)c1 (stereo not drawn),10.6,0.3,0.0,-8.1,·,·
Cc1ccc(N=c2c([N+](=O)[O-])nn(-c3cccc(Cl)c3)n2O)cc1,20.7,0.4,-0.5,12.1,·,·
COCC(C)NCC(O)COc1cc(Cl)ccc1Cl (stereo not drawn),1.6,14.4*,-0.1,17.6,0.7,6.6
COc1cccc2cc(C(=O)C3=C(O)C(=O)N(Cc4ccco4)C3c3cccnc3)oc12 (stereo not drawn),10.7,5.4*,-0.3,-2.3,-0.4,8.5
O=C(Nc1ccc(NC(=O)c2cccc([N+](=O)[O-])c2)cc1)c1ccccc1,4.9,0.5,0.1,6.2,·,·
Cc1ccc(S(=O)(=O)/N=c2\sc(C3=c4ccccc4=NC3=O)c(O)n2C)cc1,13.1,6.8*,0.0,5.2,0.3,-0.6
Cc1cccc(NS(=O)(=O)c2cn(C)c(=O)n(C)c2=O)c1,-5.8,5.9*,-0.2,-4.3,0.8,11.8
CCCCOc1ccc(NC(=O)CC)cc1,-16.2,1.1,0.1,7.3,·,·
CN(C)c1ccc(C(=O)N2N=C(C(F)F)CC2(O)C(F)F)cc1 (stereo not drawn),-6.2,-0.6,-0.1,-1.5,·,·
CC(NCc1cc(Br)ccc1OCC(N)=O)C12CC3CC(CC(C3)C1)C2 (stereo not drawn),23.6,7.6*,-0.1,1.5,-0.8,-17.8
Cn1c(SCC(=O)Nc2ccc([N+](=O)[O-])cc2)nnc1-c1ccc(Br)cc1,4.1,-1.7,0.6,6.7,·,·
Cc1cc(NC(=O)CSc2nc3ccsc3c(=O)n2-c2ccc(C(N)=O)cc2)no1,-9.1,5.0*,0.0,-3.7,0.4,13.1
COc1cccc2cc(-c3ccc4c(c3)OCO4)c(=O)oc12,-51.8,5.2*,-0.3,-10.7,-1.2,-11.7
Cc1cc(C(C)(C)C)ccc1OCCCCNCCN,-7.2,-1.5,0.0,-0.4,·,·
COc1ccc(OC)c(CN2CCN(C(=O)c3ccccc3)CC2)c1,-11.1,-0.6,-0.3,39.9,·,·
CCCNc1nnnc2c1cnn2-c1ccccc1,-33.8,0.5,0.1,8.1,·,·
NC(=O)c1c(NC(=O)c2cc3ccccc3oc2=O)sc2c1CCCCCC2,-21.1,28.4*,0.9,-2.0,0.3,-1.1
CCN(CC)CCOc1ccc2c(c1)C(=O)c1cc(OCCN(CC)CC)ccc1-2,49.6*,14.9*,0.3,8.2,-0.7,-3.0
COc1cc2[nH]c(=S)n(C3CC(C)(C)NC(C)(C)C3)c(=O)c2cc1OC,-1.8,7.2*,-0.1,11.1,-0.2,9.5
SMILES,TEAD-YAP block,GPR151 activ,FBW7 activator,MITF primary,GPR151 conf act,GPR119 counter
CCC(=O)Nc1nc(C)c(C(=O)Nc2ccccc2Cl)s1,-67.7,1.7,-0.1,-0.4,·,·
CCOc1ccccc1-c1cc(=O)c2ccc(NC(=O)c3ccc(F)cc3)cc2o1,15.4,-2.1,0.3,11.3,·,·
CCOC(=O)c1c(C)oc2ccc(OCC#N)cc12,-0.8,0.6,-0.1,-1.6,·,·
CCCS(=O)(=O)c1ncc(Cl)c(C(=O)Nc2cccc(C)c2)n1,30.8,7.4*,-0.1,-6.1,-0.6,0.2
Cc1ccccc1NC(=O)CN1C(=O)N/C(=C\c2ccc(N3CCCCC3)cc2)C1=O,1.6,1.0,0.1,14.4,·,·
COc1ccc(C2C(C#N)=C(N)N(c3ccc(F)cc3)C3=C2C(=O)CC(C)(C)C3)cc1 (stereo not drawn),-24.1,-2.9,0.1,-10.7,·,·
Cc1c(Cl)cccc1NC(=O)CSCC(=O)Nc1ccc(Br)cc1,11.0,6.4*,0.1,7.1,0.8,17.9
COc1ccc(-c2nnc(NC(=O)c3ccccc3C)s2)c(OC)c1,0.7,5.8*,0.0,7.1,1.1,-0.1
CCCCOC(=O)C1=C(C)N(C)C(=O)NC1c1ccccc1Cl (stereo not drawn),15.2,7.2*,0.3,-3.6,0.0,-9.2
O=C(NC12CCC3C(CC3C1)C2)C1CCN(C(=O)NC2CCCCC2)CC1,4.3,-0.5,0.1,-2.8,·,·
CC1(C)CC(=O)C([N+](=O)[O-])=C(NCc2ccccc2)C1,2.0,-0.2,0.2,1.2,·,·
COc1ccc(-c2csc3ncnc(SCc4c(C)noc4C)c23)cc1,-3.2,8.1*,0.4,-16.3,-0.5,-4.3
COc1cccc(C=O)c1OCc1ccc(F)cc1,0.0,5.2*,0.0,-11.9,0.5,-5.3
COc1ccc(CNC(=O)C2CCN(C(=O)c3ccc(Br)cc3)CC2)cc1,1.8,6.4*,0.3,1.7,-0.1,5.2
COc1ccc(NC(=O)c2ccoc2C)c(OC)c1,-12.0,6.1*,0.0,16.6,-0.3,-11.6
CN(Cc1ccccc1C(F)(F)F)Cc1nnc(SCc2ccncc2)n1C,8.6,2.8,0.1,-3.9,·,·
O=C(N/N=C/c1ccncc1)C1CC1(c1ccccc1)c1ccccc1 (stereo not drawn),-17.9,5.9*,0.0,-25.2,0.4,7.5
CCc1cc2ccccc2nc1SCC(=O)NNC(=O)c1ccco1,-3.1,-0.5,-0.1,-0.7,·,·
Cc1ccc(CNC(=O)C2CCN(C(=O)c3ccc(C)cc3)CC2)cc1,3.0,-0.7,-0.2,2.7,·,·
CCN(C(=O)CC(C)C)c1nnc(-c2ccncc2)s1,13.3,-0.7,0.9,10.1,·,·
CC(=O)Nc1c(C(=O)c2ccc(Oc3ccccc3)cc2)oc2ccccc12,-0.9,7.4*,0.1,-13.1,1.6,6.6
Cc1ccc(Cn2c(C)c(CNCc3ccccc3Cl)c(C(=O)O)c2C)cc1,4.1,-0.1,0.2,-0.8,·,·
CCOCCCNC(=O)c1cc([N+](=O)[O-])ccc1Cl,6.3,22.7*,-0.1,10.5,0.7,-4.5
COc1ccc(/C=C2/C(=O)ON=C2c2ccccc2)cc1,-20.6,0.8,0.0,50.0,·,·
